Positions of bridges follow the written chain, without caps; N, C: chain ends. Non-standard residues stand in square brackets, D forms with d. Residues, ends and D or L forms follow the SMILES beside them. ξ: configuration not given here. *: point of attachment. Octanoyl(6-Me) = CCC(C)CCCCC(=O)*; ξThr(3R) = C[C@@H](O)C(N)C(=O)O; dDab = NCC[C@@H](N)C(=O)O; Dab = NCC[C@H](N)C(=O)O; Cbz = O=C(OCc1ccccc1)*

This experiment is described as follows: qHTS profiling of the MIPE4 collection as inhibitors of Plasmodium falciparum (3D7) proliferation (AID 743344).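 Further: scaled between DMSO vehicle wells and 0.29 µM artemisinin as full inhibition.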 Conditions: P. falciparum 3D7 in erythrocytes, SYBR Green DNA fluorescence, 72 h; at 28.5 µM unless noted. The text has this: Plasmodium falciparum is a virulent malarial parasite that kills 1-2 million people worldwide each year. Transmitted by mosquitoes, the sporozoite form of the parasite enters the blood stream to infect hepatocytes, where they become merozoites that infect red blood cells (erythrocytes). Within erythrocytes, merozoites begin a […] cycle of growth and division, after which the parasite is released to infect new red blood cells. Gametocytes, which form within erythrocytes as well, circulate in the bloodstream and are ingested by the mosquito, thereby completing the life cycle. To profile malarial isolates for differential chemical responses and to identify inhibitors of malarial growth, an assay that measures P. falciparum growth and replication within erythrocytes was employed. This assay uses a DNA binding fluorescent dye (SYBR Green) to detect parasite DNA following cell lysis. Because mature erythrocytes lack DNA, only Plasmodium-derived DNA is detected.
The SYBR Green viability assay was adapted from a method described previously (Plouffe et al., 2008). For screening 3 ul culture medium was dispensed into 1536 well black clear bottom plates (Aurora Biotechnologies) using a Multidrop Combi (Thermo Fisher Scientific Inc.), 23 nL compounds in DMSO were added by a pin tool (Kalypsys), and 5 ul of erythrocytes infected with P. falciparum (0.3% parasitemia, 2.5% hematocrit final concentration) were added. The plates were incubated at 37 C in a humidified incubator in 5% CO2 for 72 h, and 2 ul lysis buffer (20 mM Tris HCl, 10 mM EDTA, 0.16% saponin, 1.6% triton X, 10X SYBR Green I supplied as 10,000X […] by Invitrogen) was added to each well. The plates were mixed for 25 sec with gentle shaking and incubated overnight at room temperature in the dark. The following morning, fluorescence intensity at 485(14) nm excitation and 535(25) nm emission wavelengths was measured on an EnVision (Perkin Elmer) plate reader. Plate reads were normalized relative to the control inhibitor (0.29 uM artemisinin) and vehicle (DMSO) wells present on each plate and then corrected by an algorithm using vehicle-only control plates at the beginning and end of the compound plate stack.
For orientation: Quantitative high-throughput screening tests each substance at several concentrations.
For `C=CC(=O)N1CCc2ccc(-n3c(=O)ccc4cnc5ccc(-c6cnn(C)c6)cc5c43)cc21`, the parasite growth, % of DMSO control came out at 5.53%.
The figure for `CC(=O)OCC(=O)[C@@]12N=C(C)O[C@H]1C[C@H]1[C@@H]3CCC4=CC(=O)C=C[C@]4(C)[C@@H]3[C@@H](O)C[C@@]12C` is 89.5%; for `C#Cc1cccc(Nc2ncnc3cc(OCCOC)c(OCCO)cc23)c1` it is 6.81%; for `CCN(CC)CCCCNc1ncc2c(n1)N(C)C(=O)N(c1c(Cl)c(OC)cc(OC)c1Cl)C2` it is 25.2%.
The figure for `CN(N=O)C(=O)N[C@H]1C(O)OC(CO)[C@@H](O)[C@H]1O` (stereo not given in full) is 81.6%.
The same measure for `CN1CCc2c(c3ccccc3n2Cc2ccc(C(=O)NO)cc2)C1`: 5.11%; for `Cc1nc(NC(=O)N2CCC[C@@H]2C(N)=O)sc1-c1ccnc(C(C)(C)C(F)(F)F)c1`: 13.3%; for `COc1cc2c(Nc3ccc(Cl)c(Cl)c3F)ncnc2cc1OCC1C[C@@H]2CN(C)C[C@H]2C1`: 6.7%.
`O=C(Nc1ccc(Oc2ccnc3[nH]ccc23)c(F)c1)c1cccn(-c2ccc(F)cc2)c1=O` had a parasite growth, % of DMSO control of 35.8%.
Take `CC(C)(C)[N+]([O-])=Cc1ccc(S(=O)(=O)O)cc1S(=O)(=O)O`: the parasite growth, % of DMSO control was 102%.
The same measure for `Cn1cc(-c2cnn3c(N)c(Br)c([C@H]4CCCNC4)nc23)cn1`: 7.85%.
The same measure for `COC1=C(OC)C(=O)C(CC=C(C)CCC=C(C)CCC=C(C)CCC=C(C)CCC=C(C)CCC=C(C)CCC=C(C)CCC=C(C)CCC=C(C)CCC=C(C)C)=C(C)C1=O`: 94.3%; for `OCc1ccccc1O[C@@H]1O[C@H](CO)[C@H](O)[C@H](O)[C@H]1O`: 95.9%; for `O=C(NNC(=O)c1ccc(CNS(=O)(=O)c2ccc(F)c(Cl)c2)cc1)c1ccccc1`: 371%.
As for `C=C1C(=CC=C2CCC[C@]3(C)[C@@H]([C@H](C)CCCC(C)(C)O)CC[C@@H]23)C[C@@H](O)C[C@@H]1O`, the parasite growth, % of DMSO control was found to be 15.5%.
The figure for `Nc1ccn(C2CO[C@H](CO)O2)c(=O)n1` (stereo not given in full) is 95.7%; for `FC(F)c1nc2ccccc2n1-c1nc(N2CCOCC2)nc(N2CCOCC2)n1` it is 4.72%.
The molecule `CN(C)CC[C@H](c1ccc(Cl)cc1)c1ccccn1` returned a parasite growth, % of DMSO control of 94.7%.
`CN(C)CCN1C(=O)c2cccc3cc(N)cc(c23)C1=O` gave a parasite growth, % of DMSO control of 18.3%.
The figure for `COc1cc(CCc2cc(NC(=O)c3ccc(N4C[C@@H](C)N[C@@H](C)C4)cc3)n[nH]2)cc(OC)c1` is 50.5%; for `OC[C@@H](O)[C@@H](O)[C@H](O)[C@@H](O)CO` it is 100%; for `CCCCCCCCCCCCc1ccc(S(=O)(=O)Nc2nncs2)cc1` it is 79.3%.
The figure for `Cc1ccccc1C(=O)Nc1ccc(C(=O)N2CCCC(O)c3cc(Cl)ccc32)c(C)c1` (stereo not given) is 22.8%; for `COc1ccc(S(=O)(=O)Nc2cc(-c3c(O)ccc4ccccc34)c(O)c3ccccc23)cc1` it is 29.2%.
`O=C(O)CCCCCC(=O)NN=C1CCCC1`: the parasite growth, % of DMSO control was 101%.
The same measure for `COc1cc(OC)c(C=CS(=O)(=O)Cc2ccc(OC)c(NCC(=O)O)c2)c(OC)c1`: 88.3%; for `CC1(C)[C@H](O[C@H]2O[C@H](C(=O)O)[C@@H](O)[C@H](O)[C@H]2O[C@@H]2O[C@H](C(=O)O)[C@@H](O)[C@H](O)[C@H]2O)CC[C@@]2(C)[C@H]1CC[C@]1(C)[C@H]2C(=O)C=C2[C@H]3C[C@@](C)(C(=O)O)CC[C@]3(C)CC[C@]21C`: 99.2%; for `O=C(CN1C(=O)C2(CCCC2)NC[C@H]1c1cc(F)cc(F)c1)Nc1ccc2c(c1)C[C@@]1(C2)C(=O)Nc2ncccc21`: 26%.
The figure for `CC(Cc1ccc(O)c(O)c1)(NN)C(=O)O` (stereo not given) is 54.5%; for `C[C@H](NCc1ccc2c(c1)nc(NC(=O)c1ccc(-c3cn[nH]c3)s1)n2CCc1ccccc1)C(C)(C)C` it is 5.07%; for `O=C1NC(=O)C(=Cc2ccc3nccc(-c4ccncc4)c3c2)S1` it is 6.28%.
The same measure for `CC(C)C[C@@H](C=O)NC(=O)[C@H](CC(C)C)NC(=O)[C@H](CC(C)C)NC(=O)OCc1ccccc1` (Cbz-Leu-Leu-Leu-aldehyde): 4.63%; for `O=C(Nc1cc2cc[nH]c2cn1)c1ccccc1`: 76.5%.
The molecule `CCOc1cc2ncc(C#N)c(Nc3ccc(OCc4ccccn4)c(Cl)c3)c2cc1NC(=O)C=CCN(C)C` registered a parasite growth, % of DMSO control of 7.93%.
On to `O=C1NC(=O)[C@@H](c2cn3c4c(cccc24)CCC3)[C@H]1c1c[nH]c2ccccc12`, for which the parasite growth, % of DMSO control amounted to 54.8%.
The molecule `C[C@@H](Oc1ccc2[nH]nc(C=Cc3cnn(CCO)c3)c2c1)c1c(Cl)cncc1Cl` yielded a parasite growth, % of DMSO control of 5.43%.
The same measure for `CCC(C)CCCCC(=O)N[C@@H](CCN)C(=O)NC(C(=O)N[C@H](CCN)C(=O)N[C@@H]1CCNC(=O)C([C@@H](C)O)NC(=O)[C@@H](CCN)NC(=O)[C@@H](CCN)NC(=O)[C@@H](CC(C)C)NC(=O)[C@H](Cc2ccccc2)NC(=O)[C@H](CCN)NC1=O)[C@@H](C)O` (stereo partly drawn) ({Octanoyl(6-Me)}-[Dab][ξThr(3R)][dDab][dDab][Dab]F[dL][dDab][dDab][ξThr(3R)]; lactam 4-C): 407%; for `CC(C)(C)c1nc2c3cc[nH]c(=O)c3c3cc(F)ccc3c2[nH]1`: 59.4%.
The same measure for `CC(C)NC[C@@H](C(=O)N1CCN(c2ncnc3c2[C@H](C)C[C@H]3O)CC1)c1ccc(Cl)cc1`: 5.13%; for `Cn1c(Nc2ccc(C(F)(F)F)cc2)nc2cc(Oc3ccnc(-c4ncc(C(F)(F)F)[nH]4)c3)ccc21`: 7.02%.
